# High-throughput results from PubChem BioAssay.
# A selection: hits, their analogues and other compounds. The true share with any hit is near 9.4%.
# FLuc counter: qHTS profiling assay for firefly luciferase inhibitor/activator using purifed enzyme and Km concentrations of substrates (counterscreen for miR-21 project); Potency, µM (top dose mostly 57.5 µM), for inactives: at the top dose activity change, negative = inhibition, most hits filed as inhibitors; Luciferin 4-monooxygenase (Photinus pyralis), P08659; hit rate 6.9% among 360,000; AID 588342, 2011; purified FLuc, Km substrates, luminescence inhibition;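 note: plate controls were vehicle for no effect and reference inhibitor for full effect; nearly all actives have a fitted effect of over 55% in size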
# Target sequence (P08659 whole entry, looked up): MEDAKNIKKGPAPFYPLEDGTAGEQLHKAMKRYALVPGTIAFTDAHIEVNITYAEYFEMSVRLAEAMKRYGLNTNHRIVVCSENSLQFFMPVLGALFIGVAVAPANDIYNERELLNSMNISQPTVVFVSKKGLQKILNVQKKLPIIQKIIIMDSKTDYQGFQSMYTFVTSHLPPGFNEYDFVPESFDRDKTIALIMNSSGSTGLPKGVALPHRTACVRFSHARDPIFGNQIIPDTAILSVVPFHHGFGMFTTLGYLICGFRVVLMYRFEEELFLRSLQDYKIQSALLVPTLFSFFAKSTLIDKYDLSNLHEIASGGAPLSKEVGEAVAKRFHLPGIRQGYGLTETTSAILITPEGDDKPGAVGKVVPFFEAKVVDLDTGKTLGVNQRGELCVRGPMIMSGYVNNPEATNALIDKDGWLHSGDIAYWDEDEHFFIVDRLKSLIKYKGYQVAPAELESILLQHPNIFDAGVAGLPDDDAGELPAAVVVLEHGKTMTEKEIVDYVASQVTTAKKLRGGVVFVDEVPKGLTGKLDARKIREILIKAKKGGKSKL
#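 Purified P. pyralis luciferase, 10 nM final, with Km-level 10 uM D-luciferin and 10 uM ATP in 50 mM Tris acetate pH 7.5, 10 mM Mg acetate, 0.01% Tween-20, 0.05% BSA; 6-point qHTS titration about 60 µM downward; luminescence read.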
# Rab9 prom act: qHTS Assay for Rab9 Promoter Activators; Huh7 Rab9 promoter-luciferase reporter, luminescence, 24 h; hit rate 2.8% among 320,000; AID 485297, 2010; Potency, µM (series often up to 9.22 µM), for inactives: at the top dose activation, negative = inhibition, usual class: activators; note: % of control where 0% means no effect; nearly all actives have a fitted effect of over 60% in size
#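 Quantitative HTS format; Huh7 Rab9-luciferase reporter cells (1500/well) receive compound 2 h post-plating, incubate 24 h at 37 °C, then get luciferase reagent for 10 min before luminescence reading.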
# ELG1 genotox: qHTS screen for small molecules that induce genotoxicity in human embryonic kidney (HEK293T) cells expressing luciferase-tagged ELG1; HEK293T ELG1-luciferase reporter, luminescence, 16 h; Potency, µM (doses to about 46 µM), without a hit: at the top dose activity change, positive = activation, hits mostly activators; hit rate 1.3% among 330,000; AID 504466, 2011; note: % of control where 0% means no effect; nearly all actives have a fitted effect of over 60% in size
#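 Screening used a luciferase reporter fused to human ELG1 in HEK293T cells. Luminescence was read on a CCD plate imager after 16 hr exposure and 30 min ONE-Glo incubation.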
# SMN2 splice up: qHTS Assay for Enhancers of SMN2 Splice Variant Expression | HEK293 SMN2-luciferase splicing reporter, luminescence, 30-36 h | Potency, µM (doses to about 46.1 µM), without a hit: at the top dose activity change, positive = activation, most hits filed as activators | hit rate 2.8% among 210,000 | AID 1458, 2008; note: % of control where 0% means no effect; nearly all actives have a fitted effect of over 55% in size
#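 HEK293 cells carry an SMN2 minigene-luciferase reporter in which exon 7 inclusion puts luciferase in frame. Cells were seeded at 2000 cells/well, attached for 10-12 hours, then exposed to compounds for 30-36 hours at 37C before ONE-Glo luminescence.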
# ELG1 repair inh: qHTS screen for small molecules that inhibit ELG1-dependent DNA repair in human embryonic kidney (HEK293T) cells expressing luciferase-tagged ELG1. HEK293T ELG1-luciferase reporter, luminescence, 16 h; DNA damage induced by 5-fluorouridine. Potency, µM (series often up to 46.1 µM), inactives show at the highest dose activity change, negative = inhibition, most hits filed as inhibitors. hit rate 2.3% among 330,000. AID 504467, 2011; note: % is set by controls: 0 for no effect and ±100 for the full control effect; nearly all actives have a fitted effect of over 55% in size
#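 Reporter activity after DNA damage by 5-fluorouridine is monitored. Compound-treated cells incubate 16 hr at 37 °C, then ONE-Glo is added for 30 min before luminescence reading.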
# NPC1 prom act: qHTS Assay for NPC1 Promoter Activators. Huh7 NPC1 promoter luciferase reporter, 24 h. hit rate 2.4% among 320,000. AID 485313, 2010. Potency, µM (doses to about 9.22 µM), without a hit: at the highest dose activation, actives largely listed as activators; note: % of control where 0% means no effect; nearly all actives have a fitted effect of over 60% in size
#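 Compounds in DMSO were transferred onto Huh7 NPC1-luciferase reporter cells pre-incubated 2 h; after 24 h at 37 °C, Amplite reagent was dispensed and luminescence recorded 10 min later.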
# Starred values were filed as active, the others as inactive; ? = inconclusive; / = no result given; [ ] = another dose, or the depositor's remark. Calls come from the whole dose curve; as a rule, active = well fitted curve in the direction sought with a large enough effect; inconclusive = small, poorly fitted or top-dose-only effect, or another doubt; inactive = no such curve, though single readings can be large; an effect the other way counts as inactive or inconclusive. Potency is the fitted concentration of half-maximal effect.
SMILES,FLuc counter,Rab9 prom act,ELG1 genotox,SMN2 splice up,ELG1 repair inh,NPC1 prom act
COc1ccc(C(=O)Nc2ccc([N+](=O)[O-])cn2)cc1OC,-11%,21%,-1%,-2%,?,4%
O=C(CSc1nc(=O)n2ccccc2n1)NCc1ccccc1Cl,2%,-7%,2%,/,16%,-3%
COc1cc2cc3c(N)c(C(=O)NCc4ccco4)sc3nc2cc1OC,11µM*,?,?,/,?,?
COc1ccc(C(=O)Nc2ccc(N3CCN(C(=O)c4cccs4)CC3)cc2)cc1Br,1%,-14%,-14%,/,13µM*,-6%
Cc1ccc2oc(Nc3nc(C)cc(C)n3)nc2c1,?,3.2µM*,9%,4%,?,?
O=C(O)C(Cc1ccccc1)Cc1ccccc1,/,/,/,-22%[9.22 µM],/,/
O=C(Nc1nnc(/C=C/c2ccccc2)s1)c1ccco1,12µM*,22%,4%,/,?,18%
Cc1ccc(C(=O)N2CCN(c3ccc(F)cc3)CC2)cc1NC(=O)c1nsc2ccccc12,-4%,/,/,/,/,/
Cc1ccc(/C=C2\SC(N)=NC2=O)s1,?,10%,3%,?,11%,8%
CCCCOc1ccc(C2=NC(c3ccncc3)=Nc3ccc(Br)cc3N2)cc1,1%,/,/,8%,/,/
CCCc1ccc(OC(=O)c2cccs2)cc1,6µM*,-2%,12%,-5%,-1%,2%
Cc1ccc2oc(-c3ccccc3)nc2c1,0.6µM*,3.2µM*,?,?,?,1.1µM*
CCOc1cc(C(=O)Nc2ccc3oc(-c4ccc(F)cc4Cl)nc3c2)cc(OCC)c1OCC,?,/,/,12%,/,/
O=C(Cn1cnc2ccccc2c1=O)Nc1ccc2c(c1)OCCO2,9.5µM*,1.8µM*,?,13µM*,?,2.2µM*
CC(C)OC(=O)c1ccc(NC(=O)C2C3CC4OC(=O)C2C4C3)cc1 (stereo not drawn),21µM*,2.8µM*,12%,11µM*,?,?
COc1ccc(-c2noc(-c3nnn(-c4cc(C)ccc4C)c3N)n2)cc1,-7%,/,/,/,/,/
CCOC(=O)c1cccc(-n2c(C)nc3ccccc3c2=O)c1,-1%,16%,-1%,/,4%,2%
COc1cc(SC)ccc1C(=O)Nc1ccon1,13µM*,2.8µM*,?,?,?,?
COc1ccc(Br)cc1CNC(=O)CSc1cc(=O)n(C)c2ccccc12,2%,/,/,9%,/,/
COc1ccc(Nc2ncnc3c2cnn3-c2ccccc2)cc1OC,4%,6%,8%,-12%,?,1%
CC(C)OC(=O)c1ccc(NC(=O)CSc2nc3ncccc3[nH]2)cc1,17µM*,13%,1%,-19%,-21%,1%
Cc1cc2nc(SC(C)C(=O)O)[nH]c2cc1C (stereo not drawn),21µM*,0%,0%,-3%,11%,-1%
N#CC(C(=O)Nc1cccc(Cl)c1)=C1Nc2ccccc2N1,4%,2%,4%,27%,3%,11%
O=C(Nc1nc(-c2ccccc2)cs1)c1ccc2c(=O)n3c(nc2c1)CCCCC3,12µM*,-18%,-19%,/,3.7µM*,-15%
Cc1cccc(-c2nc(SCC(=O)Nc3ccc4c(c3)OCCO4)c(-c3ccccc3)[nH]2)c1,8.5µM*,/,/,-41%,/,/
SMILES,FLuc counter,Rab9 prom act,ELG1 genotox,SMN2 splice up,ELG1 repair inh,NPC1 prom act
FC(F)Oc1ccccc1/C=N/Nc1nc2ccccc2o1,?,4µM*,19%,/,?,?
COc1cccc(OCCSc2nc(N)cc(N)n2)c1,24µM*,?,?,-63%,-5%,?
Cc1ccc(NC(=O)Cn2c(=O)n(CCC(C)C)c(=O)c3cccnc32)cc1C,-2%,/,/,-15%,/,/
Cc1nc(C#N)c(N/N=C/c2c(F)cccc2Cl)o1,24µM*,19%,5%,?,?,10%
Cc1ccc(NC(=S)N2CCCC(c3nc4ccc(C)cc4[nH]3)C2)c(C)c1 (stereo not drawn),-8%,0%,-7%,-4%,-6%,1%
O=c1oc(-c2cccs2)nc2scc(-c3cccs3)c12,7.6µM*,14%,0%,11µM*,?,7%
Cc1cccc(C(=O)Nc2nnc(SCc3cc(=O)n4cccc(C)c4n3)s2)c1,-13%,/,/,/,/,/
COC(=O)c1ccc(NC(=O)CC2C(=O)N(c3cccc(C)c3)C(=O)N2C2CCCC2)cc1 (stereo not drawn),-6%,/,/,/,/,/
CC1CCN(c2ccc(NC(=O)c3ccc([N+](=O)[O-])o3)cc2)CC1,1.1µM*,2µM*,3.7µM*,/,?,?
CCOC(=O)c1c(S(=O)(=O)N2CCC(C(=O)Nc3ncccc3C)CC2)c(C)n(C)c1C,1%,/,/,/,/,/
Cc1ccccc1NC1=NC(C)(C)N=C(N)N1,-1%,3%,0%,0.22µM*,18%,9%
Cc1ccc2nc(-c3ccc4c(c3)OCCO4)cn2c1,0.067µM*,-37%,?,/,?,-32%
COC(=O)c1ccccc1NC(=O)c1c(C)oc2ncn(C)c(=O)c12,-5%,/,/,-1%,/,/
Cc1ccc(C(=O)COC(=O)c2ccc(Br)o2)cc1C,11µM*,16%,4%,10%,?,2%
N#CCCn1c(=O)c(-c2ccc(F)cc2)nc2cnc(Oc3ccccc3)nc21,/,/,/,-12%,/,/
C=CCc1cccc2cc(C(=O)Nc3ccc(F)cc3)c(=O)oc12,-14%,?,?,7%,?,?
O=C(CSc1ncccn1)NCc1ccccc1Cl,27µM*,1.4µM*,18µM*,13µM*,?,4µM*
S=c1[nH]cnc2scc(-c3ccc(Cl)cc3)c12,1%,0%,-8%,/,16µM*,-5%
c1ccc2c(c1)CCN(c1nc3cc4c(cc3s1)OCO4)C2,1.3µM*,1.3µM*,0.46µM*,2.2µM*,?,1.6µM*
Cc1cc(S(=O)(=O)NCc2ccccc2)ccc1OCC(=O)NCc1ccncc1,15µM*,3.2µM*,?,/,?,2.8µM*
O=C(NCC1CCCO1)c1cnn2c(C(F)F)cc(C3CC3)nc12 (stereo not drawn),-3%,-2%,3%,/,6%,0%
Cc1ccc2c(CNCc3ccco3)cc(=O)oc2c1,24µM*,?,?,13µM*,?,?
CC(C)(C)c1ccc(COC(=O)CN2C(=O)NC3(CCCC3)C2=O)cc1,2%,-2%,-3%,/,0%,9%
